{"source": "PubChem BioAssay AID1259422", "about": "(The Scripps Research Institute Molecular Screening Center, 2018)", "note": "Several values for one entry are separate records, joined by “and”; a condition that tells them apart may be missing. Identical values can stand only once. The campaign covered roughly 640,000 compounds. About 9,300 (1.5%) were called active. This is one part of a sample in which actives are shown more often than they occur. A number with no mark means an inactive call. Cut-off read from the data, not from the text of the source: active = inhibition above about 32%; inactive = the rest.", "data": [{"experiment": "TEAD-YAP interaction inhibition, primary screen, TEAD-YAP interaction inhibitor project, luminescence, HEK-TIYL cells (AID 1259422);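 note: 0% = median of test compound wells and 100% = reference inhibitor wells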", "conditions": "TEAD-Gal4/YAP UAS-luciferase luminescence, at 9.12 µM, stronger effect = higher value", "values": [{"smiles": "COc1ccccc1N1CCN(S(=O)(=O)c2ccc(F)c(C(=O)Nc3ccc(C(C)C)cc3)c2)CC1", "inhibition": "-4.13%"}, {"smiles": "c1ccc2c(NCCNc3ncnc4sccc34)cccc2c1", "inhibition": "52.2% (active)"}, {"smiles": "Cc1ncc(-c2ccc(F)cc2)c(C2CCCN(CCO)C2)n1", "note": "(stereo not drawn)", "inhibition": "-9.4%"}, {"smiles": "CCS(=O)(=O)Nc1cccc(N2CCC(NCCn3nc(C)cc3C)CC2)c1", "inhibition": "2.36%"}, {"smiles": "COc1cccc(/C=N/NC(=O)c2ccccc2I)c1O", "inhibition": "13.4%"}, {"smiles": "c1ccc2c(Nc3nc(NCCN4CCOCC4)c4ncn(-c5ccsc5)c4n3)nccc2c1", "inhibition": "19.8%"}, {"smiles": "CCOC(=O)c1ccccc1NS(=O)(=O)c1ccc(OC)cc1", "inhibition": "46.5% (active)"}, {"smiles": "O=C(OCCN1C(=O)c2cccc3c(N4CCCCC4)ccc(c23)C1=O)c1cc(Cl)cc(Cl)c1", "inhibition": "-2.51%"}, {"smiles": "CCN(CC)CCNC(=O)c1c(CSc2ccccc2)n(C)c2cc(Br)c(OC)cc12", "inhibition": "6.43%"}, {"smiles": "Cc1nc2c(c(=O)[nH]1)CN(Cc1cccn1C)CC2", "inhibition": "-16.9%"}, {"smiles": "Cc1nc(N2CCN(c3ccccn3)CC2)c2c(C)c(C(=O)Nc3ccccc3C(F)(F)F)sc2n1", "inhibition": "-2.56%"}, {"smiles": "COCCOC(=O)c1c(C)oc2ccc(NS(=O)(=O)c3ccc(Cl)cc3)cc12", "inhibition": "-2.27%"}, {"smiles": "Cc1nnc(SCc2cccc3ccccc23)[nH]c1=O", "inhibition": "-2.21%"}, {"smiles": "COc1cccc(NC(=O)Cn2c3ccccc3c(=O)c3cc(Cl)ccc32)c1", "inhibition": "1.55%"}, {"smiles": "O=C(c1cc(-c2cccs2)on1)N1CCCC1", "inhibition": "-49.2%"}, {"smiles": "COc1cccc(N2C(=O)C3C4C=CC(C5CC45)C3C2=O)c1", "note": "(stereo not drawn)", "inhibition": "-3.66%"}, {"smiles": "CCOc1ccc(S(=O)(=O)NCCOc2ccc(F)cc2)c(OCC)c1", "inhibition": "10.6%"}, {"smiles": "COc1cccc(C(=O)/C=C\\Nc2ccc(S(=O)(=O)Nc3nc(C)cc(C)n3)cc2)c1", "inhibition": "-30.1% and -6.6%"}, {"smiles": "CCN1C(=O)/C(=C\\c2cc(C)n(-c3ccccc3)c2C)C(C(=O)OC)=C1C", "inhibition": "36.6% (active)"}, {"smiles": "COc1cc(NS(=O)(=O)c2ccc(N/C=C\\C(=O)c3cccs3)cc2)nc(OC)n1", "inhibition": "-5.11%"}, {"smiles": "COc1ccccc1NC(=O)NC(CC(=O)O)c1ccc(C)cc1", "note": "(stereo not drawn)", "inhibition": "3.42%"}, {"smiles": "Cc1ccc2[nH]c3c(c2c1)CCCC3NC=O", "note": "(stereo not drawn)", "inhibition": "5.42%"}, {"smiles": "COc1ccc(Nc2nc3nonc3nc2Nc2ccc(OC)cc2OC)c(OC)c1", "inhibition": "-7.35%"}]}]}
